Inconclusive results are not listed. Activity calls are given as the source filed them. The call rests on the fitted dose curve; in most records, active means well fitted curve in the direction sought with a large enough effect; inconclusive means small, poorly fitted or top-dose-only effect, or another doubt; inactive means no such curve, though single readings can be large; an effect the other way counts as inactive or inconclusive.
Key:
HEK293T [1] = experiment: qHTS assay to identify novel small-molecules to repurpose for Merkel cell carcinoma treatment (AID 1296009); settings: MCC and control cell lines, CellTiter-Glo viability, 72 h; at 44.8 µM (top of the series) unless noted; further: nearly all actives have a fitted effect of over 60% in size
How it was run: (§1)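 72 hr, 37 degree celsius; NPC 8-pt / MIPE 11-pt dose response; compound pinned in DMSO; CellTiter-Glo, 10 min RT, luminescence; normalized to no-cell and DMSO controls.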

C33A = experiment: Primary qHTS to identify gynecologic anti-cancer compounds using libraries of approved drugs and bioactive compounds (AID 1345084); settings: Gynecologic cancer cell panel viability, ATPlite luminescence, 48 h; series mostly up to 57.5 µM; further: on the % scale 0 is the no-effect control and ±100 the full control effect; nearly all actives have a fitted effect of over 55% in size
How it was run: (§2)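 Cell viability after 48 h drug treatment, ATPlite luminescence readout; five doses.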

CASKI = experiment: as above; settings: Gynecologic cancer cell panel viability, ATPlite luminescence, 48 h; series mostly up to 57.5 µM
How it was run: as §2

Es-2 = experiment: as above; settings: Gynecologic cancer cell panel viability, ATPlite luminescence, 48 h; series mostly up to 57.5 µM
How it was run: as §2

HeLa = experiment: as above; settings: Gynecologic cancer cell panel viability, ATPlite luminescence, 48 h; series mostly up to 57.5 µM
How it was run: as §2

Hek293T [2] = experiment: as above; settings: Gynecologic cancer cell panel viability, ATPlite luminescence, 48 h, control line for the selectivity index; series mostly up to 57.5 µM
How it was run: as §2

JEG-3 = experiment: as above; settings: Gynecologic cancer cell panel viability, ATPlite luminescence, 48 h; series mostly up to 57.5 µM
How it was run: as §2

OV90 = experiment: as above; settings: Gynecologic cancer cell panel viability, ATPlite luminescence, 48 h; series mostly up to 57.5 µM
How it was run: as §2

PA-1 = experiment: as above; settings: Gynecologic cancer cell panel viability, ATPlite luminescence, 48 h; series mostly up to 57.5 µM
How it was run: as §2

SKOV3 = experiment: as above; settings: Gynecologic cancer cell panel viability, ATPlite luminescence, 48 h; series mostly up to 57.5 µM
How it was run: as §2

Tov-21-G = experiment: as above; settings: Gynecologic cancer cell panel viability, ATPlite luminescence, 48 h; series mostly up to 57.5 µM
How it was run: as §2

Tov112D = experiment: as above; settings: Gynecologic cancer cell panel viability, ATPlite luminescence, 48 h; series mostly up to 57.5 µM
How it was run: as §2

NIH3T3 = experiment: qHTS assay to identify novel small-molecules to repurpose for Merkel cell carcinoma treatment (AID 1296009); settings: MCC and control cell lines, CellTiter-Glo viability, 72 h; at 44.8 µM (top of the series) unless noted; further: nearly all actives have a fitted effect of over 60% in size
How it was run: as §1

CAOV3 = experiment: Primary qHTS to identify gynecologic anti-cancer compounds using libraries of approved drugs and bioactive compounds (AID 1345084); settings: Gynecologic cancer cell panel viability, ATPlite luminescence, 48 h; series mostly up to 57.5 µM; further: on the % scale 0 is the no-effect control and ±100 the full control effect; nearly all actives have a fitted effect of over 55% in size
How it was run: as §2

COc1cc(/C=C/C(=O)O[C@H]2C[C@@H]3C(C(=O)O)=CO[C@@H](O[C@@H]4O[C@H](CO)[C@@H](O)[C@H](O)[C@H]4O)[C@@H]3[C@H]2C)ccc1O
inactive: outcome (HEK293T [1]) inactive [at 17.4 µM] | Potency (C33A) | outcome (CASKI) | Potency (Es-2) | Potency (HeLa) | Potency (Hek293T [2]) | Potency (JEG-3) | Potency (OV90) | Potency (PA-1) | Potency (SKOV3) | Potency (Tov-21-G) | Potency (Tov112D)

CC1=C(CCC(C)O[C@@H]2O[C@H](CO)[C@@H](O)[C@H](O)[C@H]2O)C(C)(C)CC(O)C1 (stereo partly specified)
inactive: outcome (NIH3T3) | Potency (C33A) | Potency (CAOV3) | outcome (CASKI) | Potency (Es-2) | Potency (HeLa) | Potency (Hek293T [2]) | Potency (JEG-3) | Potency (OV90) | Potency (PA-1) | Potency (SKOV3) | Potency (Tov-21-G) | Potency (Tov112D)

C=C1C(=O)OC2CC(COC(=O)C(C)C)=C(C(C)CCCOC(C)=O)[C@@H](OC(C)=O)C12 (stereo partly specified)
inactive: outcome (NIH3T3) inactive [at 17.4 µM] | Potency (C33A) | Potency (CAOV3) | outcome (CASKI) | Potency (Es-2) | Potency (HeLa) | Potency (Hek293T [2]) | Potency (JEG-3) | Potency (OV90) | Potency (PA-1) | Potency (SKOV3) | Potency (Tov-21-G) | Potency (Tov112D)

CC1=CC23[C@H](C=C(C(=O)O)[C@@H]2COC(=O)[C@]3(O)CO)[C@@H]1C (stereo partly specified)
inactive: outcome (NIH3T3) | Potency (C33A) | Potency (CAOV3) | outcome (CASKI) | Potency (Es-2) | Potency (HeLa) | Potency (Hek293T [2]) | Potency (JEG-3) | Potency (OV90) | Potency (PA-1) | Potency (SKOV3) | Potency (Tov-21-G) | Potency (Tov112D)

O=C(OC[C@H]1O[C@@H](Oc2ccccc2COC(=O)C2(O)C=CCCC2O)[C@H](O)[C@@H](O)[C@@H]1O)c1ccccc1 (stereo partly specified)
inactive: outcome (NIH3T3) inactive [at 17.4 µM] | Potency (C33A) | Potency (CAOV3) | outcome (CASKI) | Potency (Es-2) | Potency (HeLa) | Potency (Hek293T [2]) | Potency (JEG-3) | Potency (OV90) | Potency (PA-1) | Potency (SKOV3) | Potency (Tov-21-G) | Potency (Tov112D)

CC(=O)OCC1OC(O[C@H]2CC[C@]34C[C@]35CC(O)[C@]3(C)[C@@H]([C@H](C)CC/C=C(\C)C(=O)O)C(O)C[C@@]3(C)C5CC[C@H]4C2(C)C)C(O)C(O)C1OC1OCC(O)C(O)C1O (stereo partly specified)
inactive: outcome (NIH3T3) inactive [at 9.27 µM] | activity change, negative = cytotoxicity (C33A) -4.66% [at 11.6 µM] | activity change, negative = cytotoxicity (CAOV3) -5.98% [at 11.6 µM] | activity change, negative = cytotoxicity (CASKI) -12.9% [at 11.6 µM] | activity change, negative = cytotoxicity (Es-2) -0.425% [at 11.6 µM] | activity change, negative = cytotoxicity (HeLa) 6.1% [at 11.6 µM] | activity change, negative = cytotoxicity (Hek293T [2]) -4.45% [at 11.6 µM] | activity change, negative = cytotoxicity (JEG-3) -9.54% [at 11.6 µM] | activity change, negative = cytotoxicity (OV90) -7.9% [at 11.6 µM] | activity change, negative = cytotoxicity (PA-1) -0.531% [at 11.6 µM] | activity change, negative = cytotoxicity (SKOV3) -12.1% [at 11.6 µM] | activity change, negative = cytotoxicity (Tov-21-G) 4.53% [at 11.6 µM] | activity change, negative = cytotoxicity (Tov112D) 2.89% [at 11.6 µM]

C=C[C@H]1[C@H](O[C@@H]2O[C@H](CO)[C@@H](O)[C@H](O)[C@H]2O)OC=C(C(=O)OC)[C@H]1CC=O
inactive: outcome (NIH3T3) | Potency (C33A) | Potency (CAOV3) | outcome (CASKI) | Potency (Es-2) | Potency (HeLa) | Potency (Hek293T [2]) | Potency (JEG-3) | Potency (OV90) | Potency (PA-1) | Potency (SKOV3) | Potency (Tov-21-G) | Potency (Tov112D)

Cc1ccccc1-c1cc(N2CCN(C)CC2)ncc1N(C)C(=O)C(C)(C)c1cc(C(F)(F)F)cc(C(F)(F)F)c1
inactive: outcome (NIH3T3) | Potency (C33A) | Potency (CAOV3) | outcome (CASKI) | Potency (Es-2) | Potency (HeLa) | Potency (Hek293T [2]) | Potency (JEG-3) | Potency (OV90) | Potency (PA-1) | Potency (SKOV3) | Potency (Tov-21-G) | Potency (Tov112D)

C=C1C(OC(C)=O)CCC2(C)CC3(O)OC(=O)C(C)=C3CC12 (stereo unspecified)
inactive: outcome (NIH3T3) | Potency (C33A) | Potency (CAOV3) | outcome (CASKI) | Potency (Es-2) | Potency (HeLa) | Potency (Hek293T [2]) | Potency (JEG-3) | Potency (OV90) | Potency (PA-1) | Potency (SKOV3) | Potency (Tov-21-G) | Potency (Tov112D)

CC1CC=C2C1CC1(O)C(=O)CC2(C)C1(C)CO (stereo unspecified)
inactive: outcome (NIH3T3) | Potency (C33A) | Potency (CAOV3) | outcome (CASKI) | Potency (Es-2) | Potency (HeLa) | Potency (Hek293T [2]) | Potency (JEG-3) | Potency (OV90) | Potency (PA-1) | Potency (SKOV3) | Potency (Tov-21-G) | Potency (Tov112D)

COc1cc([C@@H](O[C@@H]2O[C@H](CO)[C@@H](O)[C@H](O)[C@H]2O)[C@@H]2CO[C@H](c3ccc(O)c(OC)c3)[C@H]2CO)ccc1O
inactive: outcome (NIH3T3) inactive [at 17.4 µM] | Potency (C33A) | Potency (CAOV3) | outcome (CASKI) | Potency (Es-2) | Potency (HeLa) | Potency (Hek293T [2]) | Potency (JEG-3) | Potency (OV90) | Potency (PA-1) | Potency (SKOV3) | Potency (Tov-21-G) | Potency (Tov112D)

COc1cccc(OC)c1-c1nc(C(=O)N[C@@H](CC(C)C)C(=O)O)cn1-c1ccnc2cc(Cl)ccc12
inactive: outcome (NIH3T3) | Potency (C33A) | Potency (CAOV3) | outcome (CASKI) | Potency (Es-2) | Potency (HeLa) | Potency (Hek293T [2]) | Potency (JEG-3) | Potency (OV90) | Potency (PA-1) | Potency (SKOV3) | Potency (Tov-21-G) | Potency (Tov112D)

COC(=O)[C@]1(C)CCC[C@@]2(C)[C@@H]3CC[C@@H]4C[C@@]3(CC[C@@H]21)C[C@H]4C(=O)O
inactive: outcome (NIH3T3) | Potency (C33A) | Potency (CAOV3) | outcome (CASKI) | Potency (Es-2) | Potency (HeLa) | Potency (Hek293T [2]) | Potency (JEG-3) | Potency (OV90) | Potency (PA-1) | Potency (SKOV3) | Potency (Tov-21-G) | Potency (Tov112D)

CCCCCOC(=O)Nc1nc(=O)n(C2O[C@H](C)[C@@H](O)[C@H]2O)cc1F (stereo partly specified)
inactive: outcome (NIH3T3) | Potency (C33A) | Potency (CAOV3) | outcome (CASKI) | Potency (Es-2) | Potency (HeLa) | Potency (Hek293T [2]) | Potency (JEG-3) | Potency (OV90) | Potency (PA-1) | Potency (SKOV3) | Potency (Tov-21-G) | Potency (Tov112D)
